In PubChem BioAssay (EPA / NIEHS) one finds outcome data, which are given here for 27 molecules.

The structures appear in SMILES notation. Inconclusive results are not listed. Activity calls are given as the source filed them. Rule for the calls: active = hit-call score of the fitted dose curve at least 0.9, where 1 is the maximum; inconclusive = response in the unintended direction; inactive = score below 0.9.

Sequence of Estrogen-related receptor gamma (Homo sapiens) (P62508 whole entry, looked up, the tested form may be a part): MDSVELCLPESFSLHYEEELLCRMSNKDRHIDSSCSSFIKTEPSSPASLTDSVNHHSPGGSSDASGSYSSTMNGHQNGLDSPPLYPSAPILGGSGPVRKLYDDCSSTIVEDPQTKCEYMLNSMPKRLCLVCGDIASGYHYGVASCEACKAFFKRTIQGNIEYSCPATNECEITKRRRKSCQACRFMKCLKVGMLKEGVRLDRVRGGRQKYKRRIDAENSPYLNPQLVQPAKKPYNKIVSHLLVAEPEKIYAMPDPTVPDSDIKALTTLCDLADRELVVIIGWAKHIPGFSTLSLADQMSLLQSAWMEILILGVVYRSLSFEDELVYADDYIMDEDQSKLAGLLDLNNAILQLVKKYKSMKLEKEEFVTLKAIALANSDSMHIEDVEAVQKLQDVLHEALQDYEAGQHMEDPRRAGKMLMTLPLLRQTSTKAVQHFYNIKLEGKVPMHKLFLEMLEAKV
Sequence of Glucocorticoid receptor (Homo sapiens) (P04150 whole entry, looked up, the tested form may be a part): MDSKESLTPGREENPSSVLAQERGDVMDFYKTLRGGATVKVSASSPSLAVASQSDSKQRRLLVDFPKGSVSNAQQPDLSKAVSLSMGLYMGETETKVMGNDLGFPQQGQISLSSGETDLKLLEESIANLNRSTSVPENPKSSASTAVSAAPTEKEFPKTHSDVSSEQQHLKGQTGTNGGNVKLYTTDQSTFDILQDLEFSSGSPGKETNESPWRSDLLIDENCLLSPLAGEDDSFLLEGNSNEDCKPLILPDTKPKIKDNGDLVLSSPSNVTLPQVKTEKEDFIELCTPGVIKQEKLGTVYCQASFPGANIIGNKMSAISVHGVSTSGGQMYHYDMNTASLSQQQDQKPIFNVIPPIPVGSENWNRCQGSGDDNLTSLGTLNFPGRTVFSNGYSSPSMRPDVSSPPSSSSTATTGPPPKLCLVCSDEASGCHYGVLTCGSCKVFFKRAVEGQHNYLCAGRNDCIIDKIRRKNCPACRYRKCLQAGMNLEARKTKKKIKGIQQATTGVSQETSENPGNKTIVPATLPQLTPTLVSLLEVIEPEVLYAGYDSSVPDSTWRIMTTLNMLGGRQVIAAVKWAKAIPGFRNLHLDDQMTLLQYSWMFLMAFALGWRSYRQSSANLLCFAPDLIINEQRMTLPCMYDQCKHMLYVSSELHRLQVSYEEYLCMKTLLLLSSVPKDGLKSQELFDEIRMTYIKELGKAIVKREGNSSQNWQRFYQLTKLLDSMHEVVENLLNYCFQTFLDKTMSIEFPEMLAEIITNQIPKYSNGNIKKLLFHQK
Sequence of Bile acid receptor (Homo sapiens) (Q96RI1 whole entry, looked up, the tested form may be a part): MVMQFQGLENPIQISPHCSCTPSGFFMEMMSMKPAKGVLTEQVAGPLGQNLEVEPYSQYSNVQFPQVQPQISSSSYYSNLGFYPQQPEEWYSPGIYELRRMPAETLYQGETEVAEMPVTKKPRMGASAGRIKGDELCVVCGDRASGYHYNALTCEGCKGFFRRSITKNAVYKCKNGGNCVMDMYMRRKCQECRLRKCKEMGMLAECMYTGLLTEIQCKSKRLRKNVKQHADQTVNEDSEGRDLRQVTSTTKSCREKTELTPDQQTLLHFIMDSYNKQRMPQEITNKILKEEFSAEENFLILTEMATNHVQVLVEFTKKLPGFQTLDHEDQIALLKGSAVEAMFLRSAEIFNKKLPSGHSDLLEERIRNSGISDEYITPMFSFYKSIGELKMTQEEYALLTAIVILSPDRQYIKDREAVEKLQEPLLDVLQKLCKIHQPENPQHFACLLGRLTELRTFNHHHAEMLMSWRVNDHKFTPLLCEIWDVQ

One assay has as its target Estrogen-related receptor gamma (Homo sapiens) (UniProt P62508). The assay can be described thus: ATG_ERRg_TRANS: Attagene TRANS-FACTORIAL HepG2 Assay for human Estrogen-Related Receptor gamma (ERRg) (AID 2282977).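 Note: hits increase reporter signal over DMSO so potencies reflect activators.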 The settings on record: HepG2 Attagene TRANS reporter, ERRg transactivation. The essentials: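 Transient HepG2 transfectants, 24 h compound exposure, GAL4-UAS reporter mRNA by RT-PCR/6-FAM labelling/capillary electrophoresis; positive direction vs DMSO.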
Regarding `CCc1c(C)cc(N)c(CC)c1N`, the outcome was inactive.

As to `CCCCC(CC)COC(=O)/C=C\C(=O)OCC(CC)CCCC` (configuration not stated), the molecule was called inactive.

`COC(=O)OC`: the molecule was classed as inactive.

For `CC(=O)OCC=Cc1ccccc1`, the result was inactive.

In the case of `Nc1cccc(S(=O)(=O)c2cccc(N)c2)c1`, the molecule was classed as inactive.

With `CCCC(=O)C(C)=O`, the call was inactive.

A further assay addresses Glucocorticoid receptor (Homo sapiens) (UniProt P04150). The assay can be described thus: ATG_GR_TRANS: Attagene TRANS-FACTORIAL HepG2 Assay for human Glucocorticoid Receptor (GR) (AID 2282978).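 Note: activators score as hits since higher reporter transcript over DMSO is fitted.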 The settings on record: HepG2 Attagene TRANS GR reporter, mRNA transcription. In outline: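 Exogenous NR-GAL4 fusion activity was assessed through induced GAL4-UAS reporter transcripts in transfected human HepG2 cells, quantified after 24 h by RT-PCR and fluorescent capillary electrophoresis with DMSO as baseline.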
With `Nc1cc([N+](=O)[O-])ccc1O`, the outcome was inactive.

Consider `CCc1c(C)cc(N)c(CC)c1N`, for which the molecule was classed as inactive.

In the case of `CCCCc1ccc(N)cc1`, the call was inactive.

Turning to `O=S(=O)(O)c1cccc2c(S(=O)(=O)O)cccc12`, the molecule was called inactive.

Consider `CCCCC(CC)COC(=O)/C=C\C(=O)OCC(CC)CCCC` (configuration not stated), for which the call was inactive.

In the case of `CCCCOCCOCCSC#N`, the call was inactive.

`COC(=O)OC`: the molecule was classed as inactive.

Take `O=C1OC2(c3cc(Br)c(O)c(Br)c3Oc3c2cc(Br)c(O)c3Br)c2c(Cl)c(Cl)c(Cl)c(Cl)c21`: the outcome was inactive.

For `CN(C)CCCN`, the call was inactive.

As to `C[Si](O[Si](C)(C)C)O[Si](C)(C)C`, the result was inactive.

As for `CC(CCO)CCCC(C)(C)O` (configuration not stated), the outcome was inactive.

For the molecule `CC(=O)OCC=Cc1ccccc1`, the result was inactive.

Take `CC1=CCC2C(C1)C2(C)C` (configuration not stated): the result was inactive.

As to `CCCC(C)C=O` (configuration not stated), the outcome was inactive.

As to `COC(=O)c1ccc(C)cc1`, the outcome was inactive.

In the case of `Nc1cccc(S(=O)(=O)c2cccc(N)c2)c1`, the molecule was classed as inactive.

Consider `CC(C)c1ccc(C(C)C)cc1`, for which the result was inactive.

For `COCCOCCOCCOCCOCCO`, the molecule was classed as inactive.

For `Cc1ccc2sc3cccc(C)c3c2c1`, the molecule was called inactive.

In the case of `CC(C)c1cccc(O)c1`, the molecule was classed as inactive.

Consider `CNC(=O)Oc1ccc2c(c1)[C@]1(C)CCN(C)[C@@H]1N2C`, for which the result was inactive.

`CCOC(=S)SSC(=S)OCC`: the molecule was called inactive.

In the next assay the target is Bile acid receptor (Homo sapiens) (UniProt Q96RI1). The assay can be described thus: ATG_FXR_TRANS: Attagene TRANS-FACTORIAL HepG2 Assay for Farnesoid X Receptor (FXR) (AID 2282979).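 Note: hits raise reporter mRNA above DMSO so AC50 marks FXR activation.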 To be noted: HepG2 Attagene TRANS FXR-GAL4 reporter transcription. In outline:
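HepG2 cells transiently transfected with reporter constructs in which a chimeric FXR-GAL4 protein drives a GAL4-UAS reporter; 24 h compound exposure. Reporter mRNA measured by RT-PCR, FAM labelling, HpaI digestion and capillary electrophoresis; gain-of-signal versus DMSO.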
As for `CCc1c(C)cc(N)c(CC)c1N`, the outcome was inactive.

Regarding `O=P(c1ccccc1)(c1ccccc1)c1ccccc1`, the molecule was classed as inactive.

For `CN(C)CCCN`, the outcome was inactive.

For the molecule `CC(=O)OCC=Cc1ccccc1`, the call was inactive.

Consider `CC1=CCC2C(C1)C2(C)C` (configuration not stated), for which the molecule was classed as inactive.

On to `CCCC(C)C=O` (configuration not stated), for which the molecule was classed as inactive.

With `COC(=O)c1ccc(C)cc1`, the outcome was inactive.

As to `O=C1c2ccccc2C(=O)N1SC1CCCCC1`, the molecule was classed as inactive.

On to `CCCC(=O)C(C)=O`, for which the outcome was inactive.

Consider `CC(C)c1ccc(C(C)C)cc1`, for which the molecule was classed as inactive.

In the case of `Cc1ccc(Nc2ccc(O)c3c2C(=O)c2ccccc2C3=O)cc1`, the molecule was called inactive.

With `Cc1ccc2sc3cccc(C)c3c2c1`, the molecule was called inactive.

On to `COc1ccc(OC)c(OC)c1`, for which the outcome was inactive.

Regarding `CNC(=O)Oc1ccc2c(c1)[C@]1(C)CCN(C)[C@@H]1N2C`, the molecule was classed as inactive.
